High-throughput results deposited in PubChem BioAssay by National Center for Advancing Translational Sciences (NCATS).
Sampled rows, rich in hits. Any-hit rate of the full collection: about 2.5%.
Cruzain inh noDet – inhibitors of Trypanosoma cruzi cruzain without detergent. P25779. purified cruzain, Z-FR-AMC fluorescence, no detergent. Potency, µM, for inactives: max response, negative = inhibition, actives largely listed as inhibitors. hit rate 2.3% among 200,000. AID 1476;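 further: plate controls were enzyme without inhibitor for no effect and buffer without enzyme for full effect; nearly all actives have a fitted effect of over 40% in size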
Target sequence (P25779 123-467 limits assumed): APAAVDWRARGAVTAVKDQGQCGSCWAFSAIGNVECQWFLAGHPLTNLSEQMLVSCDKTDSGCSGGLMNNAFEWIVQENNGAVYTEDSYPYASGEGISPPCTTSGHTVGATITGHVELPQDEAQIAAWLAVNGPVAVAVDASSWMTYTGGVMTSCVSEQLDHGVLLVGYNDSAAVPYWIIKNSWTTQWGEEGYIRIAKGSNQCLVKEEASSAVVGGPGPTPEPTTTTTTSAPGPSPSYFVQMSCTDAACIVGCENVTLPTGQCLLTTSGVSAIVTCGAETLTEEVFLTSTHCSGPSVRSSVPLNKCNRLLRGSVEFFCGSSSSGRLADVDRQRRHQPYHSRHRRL
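Detergent-free condition (0.00005% Triton X-100) in acetate buffer pH 5.5 with DTT. 1.5 nM enzyme and compound were pre-mixed 15 min, then 2 uM Z-FR-AMC substrate added; reaction progress from fluorescence change between first and third reads (60 s).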
Cruzain inh Det – inhibitors of Trypanosoma cruzi cruzain with detergent; P25779; purified cruzain, Z-FR-AMC fluorescence, 0.01% Triton; Potency, µM, inactives show max response, negative = inhibition, actives largely listed as inhibitors; hit rate 0.43% among 200,000; AID 1478;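 further: plate controls were neutral wells for no effect and buffer without enzyme for full effect; nearly all actives have a fitted effect of over 40% in size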
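Compounds were screened in titration against cruzain (1.5 nM) with 0.01% Triton X-100 to counter colloidal aggregation. Activity was the AMC fluorescence increase over 60 s after adding 2 uM Z-FR-AMC at pH 5.5.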
Starred values were filed as active, the others as inactive; ? = inconclusive. The call rests on the fitted dose curve; in most records, active means well fitted curve in the direction sought with a large enough effect; inconclusive means small, poorly fitted or top-dose-only effect, or another doubt; inactive means no such curve, though single readings can be large; an effect the other way counts as inactive or inconclusive. Potency means the concentration at half of the fitted maximal effect.

SMILES | Cruzain inh noDet | Cruzain inh Det
CCCCOc1cccc(C(=O)N(Cc2ccc(Cl)cc2)C2CCS(=O)(=O)C2)c1 (configuration not stated) | ? | -8.3%
COC(=O)c1ccc(CSc2nnc(C)s2)cc1 | -12.8% | 7.1%
CCOc1cccc2cc(-c3nc4sc5c(c4c(=O)[nH]3)CCC(C(C)(C)C)C5)c(=O)oc12 (configuration not stated) | 5.6% | 0.5%
O=C(c1ccccc1)N1CCCCC1CCN1CCCCC1 (configuration not stated) | -10.6% | 0.4%
COc1ccccc1NS(=O)(=O)c1cccc(C(=O)N/N=C/c2ccc3c(c2)OCCO3)c1 | ? | -11.3%
CC1=C(C(=O)Nc2ccccc2)C(c2ccncc2)n2nc(SCc3ccccc3F)nc2N1 (configuration not stated) | 10.3% | 4.9%
Cc1cccc(NC(=O)Cn2c(=O)n(Cc3ccccc3)c(=O)c3oc4ccccc4c32)c1C | -7.1% | 1.3%
CCOC(=O)CNC(=O)O[C@@H]1C(=O)c2cc(Br)ccc2O[C@H]1c1cccc(OC)c1 | -4.8% | 0.2%
CNC(=O)C1CCC(Cn2c(=O)c3sccc3n(CC(=O)Nc3cc(F)ccc3F)c2=O)CC1 (configuration not stated) | 4.1% | -2.2%
COc1ccc(-c2cn3c(n2)sc2cc(C(=O)NC4CCCCCC4)ccc23)cc1 | -7.8% | -4.6%
CCOc1ccc(CCNC(=O)Cn2ncn3c(cc4sc(C)cc43)c2=O)cc1OCC | 0.4% | -1.3%
Clc1ccc(/C=C/c2nc3ccccc3[nH]2)cc1 | 15.8µM* | -20.4%
COc1cc(OC)cc(N2C(=O)N(CC(=O)c3ccc(F)cc3)c3ccccc3S2(=O)=O)c1 | ? | 0.4%
COc1ccc(OC)c(NC(=O)[C@H](CSCc2ccccc2)N2Cc3ccccc3C2=O)c1 | 9.8% | -0.1%
COc1ccc(CNc2nc(-c3ccoc3)nc3ccccc23)c(OC)c1 | 15.8µM* | -7.8%
O=C(Nc1ccccc1NC(=O)c1ccco1)c1ccco1 | 5.8% | 0.4%
CCc1nnc(NC(=O)c2ccc(COc3ccc(C)cc3)o2)s1 | 25.1µM* | 3.6%
O=[N+]([O-])c1ccc(CCNc2cccc3ccccc23)c([N+](=O)[O-])c1 | 25.1µM* | -0.9%
COc1cc(Nc2nc(SCC(=O)c3ccc(Cl)c(Cl)c3)nc3ccccc23)cc(OC)c1 | 6.31µM* | 0.6%
O=C(Nc1ccc(F)c(Cl)c1)Nc1c[nH]c(=O)[nH]c1=O | -5.4% | 1.3%
Cc1ccc(-n2nc3c(c2NC(=O)/C=C\c2ccc4c(c2)OCO4)CSC3)c(C)c1 | 25.1µM* | -6.2%
CCCn1c(SCC(O)c2cccc(OC)c2)nc2ccccc21 (configuration not stated) | 3.0% | -3.8%
O=C(CCc1ccccc1)NCc1ccccn1 | -1.8% | 2.8%
O=C(CSc1nc2ccccc2o1)Nc1nncs1 | 3.2% | 3.5%
COC(=O)N/N=C/c1ccc(-c2cccc(Cl)c2)o1 | 1.8% | -10.9%
SMILES | Cruzain inh noDet | Cruzain inh Det
Cc1cc(C)c(CN2C(=O)c3ccccc3S(=O)(=O)c3ccc(C(=O)OCC4CCCO4)cc32)c(C)c1 (configuration not stated) | 12.6µM* | -2.0%
Cc1ccc(N2C(=O)CSC23C(=O)N(CC(=O)Nc2ccccc2F)c2ccccc23)cc1C (configuration not stated) | ? | -3.6%
ClC1=C(Cl)C2(Cl)C3C4CC(C5OC45)C3C1(Cl)C2(Cl)Cl (configuration not stated) | 1.58µM* | -2.2%
CC(C)Oc1ccc(C(=O)Nc2nc3c(s2)CC(C(C)(C)C)CC3)cc1 (configuration not stated) | 15.3% | -2.9%
CCc1ccc(N2CCn3c2nc2c3c(=O)n(C/C=C/c3ccccc3)c(=O)n2C)cc1 | 3.2% | -1.5%
CCc1ccccc1NC(=O)c1cc(-c2ccc(OC)cc2)on1 | -4.5% | -0.1%
O=C(/C=C\c1ccc2c(c1)OCO2)NC1CC(=O)N(c2cccc(F)c2)C1 (configuration not stated) | -18.7% | -7.7%
N#C/C(=C\C=C\c1ccccc1[N+](=O)[O-])c1nc(-c2ccc3c(c2)OCO3)cs1 | 20µM* | 1.6%
C1CCN(c2nc(N3CCCCC3)nc(N3CCNCC3)n2)CC1 | 5.9% | 3.9%
CCOC(=O)CNC(=O)O[C@H]1C(=O)c2cc(OC)ccc2O[C@@H]1c1ccc(OC)c(Br)c1 | 12.6µM* | -0.7%
CCCn1c(CCC(=O)Nc2cc(OC)cc(OC)c2)nc2cccnc21 | -6.7% | -1.8%
CC1(C)CCC[C@]2(C)C3CC(=O)O[C@@]3(C)CC[C@H]12 (some centres not stated) | 1.0% | -3.3%
O=C(c1ccc(COc2ccc(F)cc2)o1)n1cc(Br)cn1 | ? | 14.1µM*
O=C(CSc1nc(C2CC2)nc2ccccc12)N1c2ccccc2Sc2ccccc21 | 25.1µM* | -5.2%
COc1ccc(/C=N/NC(=O)c2ccc(CN3c4cccc5cccc(c45)S3(=O)=O)cc2)cc1 | 15.8µM* | -9.2%
COc1ccc(/C=C/C(=O)Oc2ccc(/C=N\NC(=O)c3ccc(F)cc3)cc2)cc1 | 7.94µM* | 0.0%
C=Cc1ccc(CN2C(=O)c3ccccc3Sc3ccc(C(=O)OCc4ccco4)cc32)cc1 | 12.6µM* | -2.4%
O=C1CCCN1CCCNc1ncnc2c1[nH]c1ccc(Cl)cc12 | 15.8µM* | 25.1µM*
Cc1cccc(C)c1NC(=O)Cn1cnc2c(=O)n(C)c(=O)n(C)c21 | -2.9% | -5.3%
O=C(Nc1nnc(-c2ccccc2SCc2ccccc2F)s1)Nc1ccccc1F | 3.16µM* | 1.7%
COc1ccc(/C=N/Nc2ccc([N+](=O)[O-])cc2)cc1Cn1cc([N+](=O)[O-])cn1 | 20µM* | -1.6%
COc1ccc(OC/C(O)=C(\C#N)c2nc3ccccc3[nH]2)cc1 | 25.1µM* | -1.1%
Cc1ccc(C(=O)c2cn(CC(=O)NC3CCCCC3)c3nc(C)ccc3c2=O)cc1 | -8.2% | -0.3%
O=C(CSc1nc(=O)n(Cc2ccco2)c2c1CCC2)NCc1ccc(F)cc1 | -3.9% | -1.6%
Cn1c(=O)c(C(=O)c2ccccc2)nc2ccccc21 | -7.5% | -2.1%
SMILES | Cruzain inh noDet | Cruzain inh Det
Cc1ccc(-c2nnc(Nc3ccccc3)c3ccccc23)cc1S(=O)(=O)NCc1nc2ccccc2[nH]1 | ? | -6.1%
Cc1ccc(CNC(=O)c2sc3ccc(S(=O)(=O)N4CCCCC4)cc3c2N)cc1 | ? | -6.7%
Cc1ccc(S(=O)(=O)n2nc(-c3ccc(Cl)cc3)nc2NCc2ccc(F)cc2)cc1 | 8.0% | -3.0%
CCOc1ccc(NC(=O)Cn2cc(C(=O)c3ccc(CC)cc3)c(=O)c3cc(C)ccc32)cc1 | -3.2% | -2.7%
CC(=O)c1ccc(NC(=O)c2ccc(-c3nc(CSc4ccc(C)cc4)c(C)o3)cc2)cc1 | ? | -2.2%
O=C(CSc1ncc2c(n1)-c1ccc(Cl)cc1N(Cc1ccccc1)S2(=O)=O)Nc1ccc(F)c(F)c1 | -3.0% | 3.0%
COc1ccccc1NC(=O)c1ccccc1NC(=O)c1cc(Cl)ccc1NC(=O)c1ccco1 | 15.8µM* | -4.9%
COc1ccccc1-c1cc(C(=O)Nc2ccc(F)cc2F)no1 | 12.6µM* | 1.1%
COc1cccc(-c2ccc3ncnc(NC4CC4)c3c2)c1 | -6.9% | -7.0%
CCOC(=O)c1c(NC(=O)c2cc3nc(-c4ccccc4)cc(C(F)(F)F)n3n2)sc2c1CCC(C)C2 (configuration not stated) | 1.3% | 1.6%
CCOC(=O)c1cc(C)n(CCc2ccccc2)c1C | 0.6% | -4.1%
Cc1cc(C)cc(-n2ccn(Cc3ccc(F)cc3)c(=O)c2=O)c1 | -2.8% | -2.3%
COc1ccc(CNC(=O)[C@H](C)[C@H]2C[C@]2(C)[C@H](NC(=O)OCc2ccccc2)c2ccccc2)cc1OC | 28.3% | 0.9%
COc1cccc(/C=N/N2C(=O)CSC2=S)c1O | -28.5% | ?
COc1ccc(COc2cc(-c3cccc(OC)c3)nc3ccc(NC(C)=O)cc23)cc1 | ? | 1.1%
CCOc1ccc(NC(=O)Cn2c(CCC(=O)O)ccc2-c2ccc(Cl)cc2)cc1 | 14.1% | -10.2%
Nc1nc(Cl)nc2c1ncn2[C@@H]1O[C@H](COP(=O)(O)OP(=O)(O)OP(=O)(O)O)[C@H](O)[C@H]1O | -2.5% | 2.2%
CCOC(=O)CN1C=C(c2ccc3ccccc3n2)C(C[N+](=O)[O-])c2ccccc21 (configuration not stated) | 25.1µM* | -3.7%
O=c1c2sc3ccccc3c2n(Cc2cccc(Cl)c2)c(=O)n1Cc1ccccc1 | ? | -1.5%
COC(=O)c1sc(NC(=O)c2cc(-c3ccccc3)nc3ccccc23)c(C#N)c1C | -19.6% | -5.7%
O=C(/C=C/c1ccccc1)Nc1nc(-c2cccs2)ns1 | 20µM* | -0.1%
O=C1CN(C(=O)COc2ccc(Cl)cc2)C(c2ccc(F)cc2)c2cc(Cl)ccc2N1 (configuration not stated) | ? | -8.5%
O=C(NC(C(=O)N/N=C/c1c2ccccc2cc2ccccc12)c1n[nH]c(=O)c2ccccc12)c1ccccc1 (configuration not stated) | 12.6µM* | 1.7%
Cc1cc(C)cc(N2C(=O)CS(=O)(=O)C23C(=O)N(Cc2ccccc2)c2ccccc23)c1 (configuration not stated) | 6.31µM* | -4.7%
